The record followed here is PubChem BioAssay AID651804 (National Center for Advancing Translational Sciences (NCATS), 2012).

Each structure is given as a SMILES string. Out of some 1,200 compounds screened, about 20 (2%) were called active. About 23% were inconclusive and are not listed. This is one part of a sample in which actives are shown more often than they occur. A number with no mark means an inactive call. Calls follow the shape of the dose curve; as a rule, active = well fitted inhibition curve with a large enough effect; inconclusive = small, poorly fitted or top-dose-only effect; inactive = no such curve, though single readings can be large or run the other way.
Potency is read from the fitted curve at half-maximal effect.

The target in the assay is Transcriptional regulator ERG (Homo sapiens) (UniProt P11308). Put plainly: qHTS for Small Molecule Inhibitors of the ERG Ets/DNA interaction: HTRF assay against cherry picks. Particulars: His-ERG Ets domain with biotin-DNA; series mostly up to 154 µM; activity change, negative = inhibition: at the top concentration. An excerpt: The Ets family of proteins is a family of ~30 conserved transcription factors defined by the presence of an ~85 amino acid domain referred to as the Ets domain, which mediates sequence-specific DNA binding to a core DNA element GGAA/T.The Ets family member ERG has been linked to several neoplasms. […] More extensive studies of the effects of over-expression of ERG in prostate cells have recently been carried out and have shown that over-expression of ERG results in increased invasion. […] We will carry out a high throughout screen to identify inhibitors of the interaction between ERG and DNA using a fluorescence polarization (FP) assay with a His-tagged ERG Ets domain and fluorescently-labeled DNA probes to develop small molecule inhibitors of this interaction as probes to test this hypothesis and lay the groundwork for the development of targeted therapies against ERG. This is the counterscreen against the cherry picks. NIH Molecular Libraries Probe Production Network [MLPCN] NIH Chemical Genomics Center [NCGC] Grant: NS066464 PI Name: John Bushweller, University of Virgina
Sequence of Transcriptional regulator ERG (Homo sapiens) (P11308 whole entry, looked up, the tested form may be a part): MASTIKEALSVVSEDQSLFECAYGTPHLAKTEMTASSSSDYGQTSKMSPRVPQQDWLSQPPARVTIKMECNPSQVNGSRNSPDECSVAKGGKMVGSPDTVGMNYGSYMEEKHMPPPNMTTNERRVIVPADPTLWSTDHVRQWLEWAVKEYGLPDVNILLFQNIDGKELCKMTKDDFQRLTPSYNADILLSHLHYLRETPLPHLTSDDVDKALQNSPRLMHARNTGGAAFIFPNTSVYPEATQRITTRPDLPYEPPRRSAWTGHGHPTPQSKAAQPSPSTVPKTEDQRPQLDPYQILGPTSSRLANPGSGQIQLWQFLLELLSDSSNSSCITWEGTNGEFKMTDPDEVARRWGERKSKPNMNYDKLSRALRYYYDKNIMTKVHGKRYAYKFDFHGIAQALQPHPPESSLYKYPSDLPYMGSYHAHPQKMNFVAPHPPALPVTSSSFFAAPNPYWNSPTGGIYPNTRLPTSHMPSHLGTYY
2 ul of protein solution (200 nM ERG domain in 300mM KCl, 50mM Tris-HCl, 1mM EDTA, 1mM DTT, pH 7.5); 20 nl Control plate and compound library plate; 2 ul of 200 nM biotin-DNA; incubate for 10 min at RT; 1 ul of anti-His antibody conjugated to the long-life fluorescent cryptate donner […] (5ng/ul) and streptavidin conjugated to the acceptor compound […] (0.2 ng/ul) mix; incubate 10 min and measure FRET (Excitation = 320 nm, Emission = 615, 665 nm).
In general terms: qHTS replaces the single test concentration by a dilution series.
Regarding `CCOc1cc(CNc2cccc3[nH]c(C)nc23)ccc1OC`, the “activity change, negative = inhibition” value is -20.8%.

In the case of `COc1ccc(-c2cccc(NS(=O)(=O)c3cc([N+](=O)[O-])ccc3C)c2)nn1`, the “activity change, negative = inhibition” value is -26.3%.

Take `CCn1cc(S(=O)(=O)Nc2ccc(Cl)cc2F)cn1`: the “activity change, negative = inhibition” value is -8.65%.

With `COc1ccc(CCNC(=O)Cn2cc(C(F)(F)F)cc(Cl)c2=O)cc1`, the “activity change, negative = inhibition” value was -28.5%.

As to `C=CCC[C@H](Cc1ccc(F)cc1)C(=O)OC[C@@H](Cc1c[nH]c2ccccc12)NC(=O)[C@H](CC=C)CC(=O)N(CCO)Cc1ccccc1`, the “activity change, negative = inhibition” value was -14.7%.

Take `Cc1cc(C)cc(NC(=O)CCOc2ccccc2)c1`: the “activity change, negative = inhibition” value was -18.5%.

With `Cc1cc2[nH]c3c(c[n+](C)c4ccccc34)c2cc1C`, the Potency is 3.55 µM (active).

As to `O=C(NCCCc1ccccc1)C(=O)NCC1OCCN1S(=O)(=O)c1ccccc1` (stereo unspecified), the “activity change, negative = inhibition” value was -28.9%.

For the molecule `O=c1[nH]c2cc(F)ccc2c2ccc(F)cc12`, the “activity change, negative = inhibition” value was -28.4%.

For `CCn1nc(C)c(CNC(=O)c2cc(COc3ccccc3SC)on2)c1C`, the “activity change, negative = inhibition” value was -14.4%.

Consider `Cc1[nH]c2ccc(C(=O)OCC(=O)Nc3cccc(S(N)(=O)=O)c3)cc2c1C`, for which the “activity change, negative = inhibition” value was -12.7%.

Regarding `O=C(Nc1ccc(-c2nc3ccccc3[nH]2)cc1)c1c(F)c(F)c(F)c(F)c1F`, the “activity change, negative = inhibition” value was -17.1%.

As to `COc1ccc(NC(=O)CSc2nc(C)c3c(c2C#N)CCCC3)cc1`, the “activity change, negative = inhibition” value is -22.1%.

Regarding `O=S(=O)(c1ccccc1)c1cnc(-c2cccnc2)nc1-c1ccccc1`, the “activity change, negative = inhibition” value was -15.6%.

With `COC(=O)c1c(C(=O)OC)c(-c2ccc(OC)cc2)n2c1CS(=O)C2` (stereo unspecified), the “activity change, negative = inhibition” value was -14.5%.

Consider `CC(Oc1ccc(F)cc1)C(=O)Nc1ccc(S(=O)(=O)NC2=NCCCCC2)cc1` (stereo unspecified), for which the “activity change, negative = inhibition” value is -5.41%.

On to `Cc1cccc(C(=O)NCCNc2nc3cc(C)c(C)cc3cc2C)c1`, for which the “activity change, negative = inhibition” value was -17.8%.

Take `CCCCn1c(N)c(N(CC(C)C)C(=O)c2ccc(S(=O)(=O)N3CCC(C)CC3)cc2)c(=O)[nH]c1=O`: the “activity change, negative = inhibition” value is -4.46%.

Regarding `COc1ccc(-c2cc(N)n(S(=O)(=O)Cc3ccccc3)n2)c(OC)c1`, the “activity change, negative = inhibition” value was -25%.

Turning to `N#Cc1c(SCc2c(Cl)cccc2Cl)nc(N)[nH]c1=S`, the “activity change, negative = inhibition” value is -36.5%.

For `O=C(Nc1ccccc1Br)c1ccccc1-c1ccccc1`, the “activity change, negative = inhibition” value is -19%.

For `Cc1ccc(-c2noc(C3CCCN(C(=O)c4cccc([N+](=O)[O-])c4)C3)n2)o1` (stereo unspecified), the “activity change, negative = inhibition” value is -24.6%.

Take `O=C(CNC(=S)N(Cc1ccccc1)Cc1cccnc1)NC1CCCCC1`: the “activity change, negative = inhibition” value is -9.71%.

For `O=C(NC(c1ccccc1)C(Cl)Cl)c1ccccc1` (stereo unspecified), the “activity change, negative = inhibition” value is -11.6%.

`CS(=O)(=O)NN1C(=O)c2ccccc2NC1c1cccc(O)c1` (stereo unspecified): the “activity change, negative = inhibition” value was -27.5%.

Consider `CCN(C(=O)CSc1nc2cc(C(=O)O)ccc2c(=O)n1Cc1ccccc1)c1ccccc1`, for which the “activity change, negative = inhibition” value is -26.9%.

As for `COc1ccc(S(=O)(=O)NCC2CC3C=CC2C3)cc1OC` (stereo unspecified), the “activity change, negative = inhibition” value was -23.8%.

As to `COc1ccc(C(c2c(C)n(C)n(-c3ccccc3)c2=O)c2c(C)n(C)n(-c3ccccc3)c2=O)c(OC)c1OC`, the “activity change, negative = inhibition” value was -25.1%.

As to `COc1ccccc1NS(=O)(=O)c1ccc(C)c(NC(=O)c2c(C)noc2C)c1`, the “activity change, negative = inhibition” value is -24.5%.

As to `CC1CCN(S(=O)(=O)c2ccc(Cl)s2)CC1`, the “activity change, negative = inhibition” value is -23%.

On to `COc1ccc(CNC(=O)CN2C(=O)NC3(CCCCCC3)C2=O)cc1OC`, for which the “activity change, negative = inhibition” value was -24.8%.

With `CS(=O)(=O)N(CC(=O)Nc1ccccc1)c1cccc(Cl)c1Cl`, the “activity change, negative = inhibition” value was 1.01%.

Consider `COc1cc(SC)ccc1C(=O)NC(C)C`, for which the “activity change, negative = inhibition” value was -29%.

In the case of `CCN(CC(=O)N1CCCCCC1)S(=O)(=O)c1ccc(Cl)cc1`, the “activity change, negative = inhibition” value was -18.2%.

Turning to `CC(=O)OCC(=O)C1=CCC2C3CCC4=CC(=O)C=CC4(C)C3(F)C(OC(C)=O)CC12C` (stereo unspecified), the “activity change, negative = inhibition” value is -16.2%.

On to `Cc1cc(N)ccc1-n1c(C)ccc1C`, for which the “activity change, negative = inhibition” value was -13.7%.

For the molecule `COc1ccc(OC)c2c1C(=O)c1ccccc1C2=O`, the Potency was 35.5 µM (active).

As to `CSc1nc2c(c(=O)[nH]1)C(c1cccc(Br)c1)CC(=O)N2` (stereo unspecified), the “activity change, negative = inhibition” value was -7%.

As for `Cc1nc(Nc2cccc(F)c2)c2oc3ccccc3c2n1`, the “activity change, negative = inhibition” value was -29.2%.

Turning to `N#Cc1c(NC(=O)CCCN2C(=O)c3ccccc3C2=O)oc(-c2ccccc2)c1-c1ccccc1`, the “activity change, negative = inhibition” value was -4.08%.

For `O=C(O)CC(c1cccc2ccccc12)N1Cc2ccccc2C1=O` (stereo unspecified), the “activity change, negative = inhibition” value was -11.1%.

`CC1(C)C2CCC1(C)C(NCC(O)COc1ccc(C#N)cc1)C2` (stereo unspecified): the “activity change, negative = inhibition” value was -2.02%.

As for `Cc1ccccc1C(=O)N/N=C1/SCC(=O)N1Cc1ccccc1`, the “activity change, negative = inhibition” value was 1.11%.

Consider `O=C1C(SCCO)=C(SCCO)C(=O)c2ccccc21`, for which the Potency was 50.1 µM (active).

With `Cc1noc(C)c1S(=O)(=O)N(CC(=O)NCc1ccc(F)cc1)c1ccc(C(C)C)cc1`, the “activity change, negative = inhibition” value was -22.4%.

For `CC(=O)C(c1ccccc1)C(c1ccccc1)C(C)[N+](=O)[O-]` (stereo unspecified), the “activity change, negative = inhibition” value is -25.3%.

As for `CC(NC(=O)c1ccco1)c1nc(-c2ccc(C(C)(C)C)cc2)no1` (stereo unspecified), the “activity change, negative = inhibition” value was -19.6%.

As for `Cc1nccn1C[C@@H]1CCc2c(c3ccccc3n2C)C1=O`, the “activity change, negative = inhibition” value was -12.8%.

For `CCOc1ccc(NC(=O)CN(C)C(=O)c2ccccc2CCc2ccccc2)cc1OCC`, the “activity change, negative = inhibition” value is 3.66%.

For the molecule `O=C1CC(Cc2ccccc2)C(=O)N1c1ccc(Cl)cn1` (stereo unspecified), the “activity change, negative = inhibition” value is -9.76%.

Turning to `CCCCn1c(=O)[nH]c2nc3cc(N)ccc3nc2c1=O`, the Potency was 50.1 µM (active).
